In the library only some 2.5% were active in any assay of this set; here they are far more common.
NFkB SMM = binders of human NF-kappa-B p105 | calls only | Small molecule microarray, anti-His fluorescence binding | P19838 | hit rate 1.3% among 17,000;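 active = spot fluorescence over background significantly raised, with a chance value under 7% in all four replicate spots of the compound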;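 also: probe protein is his-tagged human p50 processed subunit at 1 µg/ml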
STAT3 SMM = STAT3 (human) binding; P40763; Small molecule microarray, His-STAT3 binding, anti-His fluorescence; calls only; hit rate 0.2% among 17,000; AID 624138;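 active = compounds whose four printed spots each show fluorescence over background unusually high for their array block, chance value under 7%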
c-Myc SMM = binds human c-Myc on microarray; calls only; hit rate 1.5% among 17,000; small molecule microarray, His-c-Myc binding, anti-His fluorescence; AID 624141;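 active = spot fluorescence over background with P-value below 7% in all four replicate spots, showing protein binding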
Target sequence (P01106 whole entry, looked up): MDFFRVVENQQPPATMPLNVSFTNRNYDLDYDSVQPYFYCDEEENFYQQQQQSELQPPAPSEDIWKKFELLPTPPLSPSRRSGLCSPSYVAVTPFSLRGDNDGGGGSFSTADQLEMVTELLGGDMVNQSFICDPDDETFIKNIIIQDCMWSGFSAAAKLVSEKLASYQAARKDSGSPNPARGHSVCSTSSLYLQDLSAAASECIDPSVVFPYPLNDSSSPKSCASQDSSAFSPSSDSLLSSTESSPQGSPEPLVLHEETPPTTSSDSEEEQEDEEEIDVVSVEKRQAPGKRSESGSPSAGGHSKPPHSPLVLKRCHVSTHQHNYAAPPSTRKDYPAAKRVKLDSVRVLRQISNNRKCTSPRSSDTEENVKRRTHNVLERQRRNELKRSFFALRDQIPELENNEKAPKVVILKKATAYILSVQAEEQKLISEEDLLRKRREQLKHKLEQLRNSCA
p53 mut binder = binds human mutant p53 on microarray; hit rate 0.4% among 17,000; calls only; AID 624136; small molecule microarray binding, anti-GST fluorescence;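 active = compounds whose four printed spots each glow above background more than chance allows, each with a p-value under 7%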
Each line names hits and unclear results; the compound was inactive in the other large screens.

CCOC(=O)[C@@H]1[C@@H]2NC(=O)N(C)[C@@]1(COCc1ccc(OC)cc1)Oc1ccccc12	none
CC(CO)NC(=O)C1C=C2c3cccc4[nH]cc(c34)CC2N(C)C1 (configuration not stated)	c-Myc SMM active
CC1CCC/C=C/C2CC(O)CC2C(O)/C=C\C(=O)O1 (configuration not stated)	none
Cc1cc(SCc2sc(-c3ccc(C(F)(F)F)c(F)c3)nc2C)ccc1OCC(=O)O	c-Myc SMM active

Screening data from PubChem.
